# Reference: PMC7862700, “An all-to-all approach to the identification of sequence-specific readers for epigenetic DNA modifications on cytosine”
# Key:
# Assay in all cases: DAPPL (digital affinity profiling via proximity ligation, sequencing); 10 mM Tris-HCl pH 7.5, 50 mM NaCl, 1 mM DTT, 4% glycerol, room temperature, 30 min; GST-TFs on glutathione beads, 16-mer random dsDNA library, 0.1% formaldehyde crosslink after washing; high values mean tight binding
# FLI1 = target: T1, FLI1 (Homo sapiens, UniProt Q01543 1-452); settings: protein: recombinant; tags: N-terminal GST; dsDNA, one strand shown
# T1 sequence: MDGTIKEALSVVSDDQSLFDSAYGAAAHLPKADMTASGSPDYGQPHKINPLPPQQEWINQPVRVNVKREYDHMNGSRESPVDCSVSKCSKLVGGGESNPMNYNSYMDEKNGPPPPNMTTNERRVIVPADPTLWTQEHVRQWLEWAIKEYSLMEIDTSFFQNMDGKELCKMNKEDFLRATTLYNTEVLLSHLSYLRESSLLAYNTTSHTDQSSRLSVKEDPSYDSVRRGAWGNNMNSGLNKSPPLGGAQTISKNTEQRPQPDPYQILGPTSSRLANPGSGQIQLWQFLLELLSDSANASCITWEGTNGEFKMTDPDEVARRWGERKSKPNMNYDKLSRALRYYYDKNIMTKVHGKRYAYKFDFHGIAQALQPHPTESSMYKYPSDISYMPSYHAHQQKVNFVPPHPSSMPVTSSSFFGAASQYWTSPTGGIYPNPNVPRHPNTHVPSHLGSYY
# Method in brief: (§1)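 Sequencing on an Illumina NextSeq500 followed washing, crosslinking with 0.1% formaldehyde, proximity ligation (BsaI/T4 ligase, 1 h, 37 °C) and PCR amplification of pools that had been incubated for 30 min at room temperature with 200 nmole of a random double-stranded 16-mer DNA library in Tris/NaCl/DTT/glycerol buffer. Each pool held DNA-barcoded human transcription factors, expressed in yeast as GST fusions and captured on glutathione beads, plus a tag-only sample. Binding signal is a hexamer's read frequency for a factor divided by its frequency in the tag-only sample.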
# ELK1 = target: T2, ELK1 (Homo sapiens, UniProt P19419 1-428); settings: protein: recombinant; tags: N-terminal GST; dsDNA, one strand shown
# T2 sequence: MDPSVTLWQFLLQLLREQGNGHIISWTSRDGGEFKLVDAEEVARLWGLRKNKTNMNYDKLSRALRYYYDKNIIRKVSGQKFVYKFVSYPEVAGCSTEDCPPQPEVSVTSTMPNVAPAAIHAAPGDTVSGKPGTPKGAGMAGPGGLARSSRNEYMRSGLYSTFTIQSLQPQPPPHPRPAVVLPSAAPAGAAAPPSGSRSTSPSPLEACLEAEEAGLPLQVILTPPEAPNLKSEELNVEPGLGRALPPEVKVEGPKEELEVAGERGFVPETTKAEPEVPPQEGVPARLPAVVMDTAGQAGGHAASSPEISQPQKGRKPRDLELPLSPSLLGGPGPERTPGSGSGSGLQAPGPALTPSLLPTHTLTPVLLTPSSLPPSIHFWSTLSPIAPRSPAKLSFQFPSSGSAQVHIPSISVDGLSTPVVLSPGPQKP
# Method in brief: as §1
# GABPA = target: T3, GABPA (Homo sapiens, UniProt Q06546 1-454); settings: protein: recombinant; tags: N-terminal GST; dsDNA, one strand shown
# T3 sequence: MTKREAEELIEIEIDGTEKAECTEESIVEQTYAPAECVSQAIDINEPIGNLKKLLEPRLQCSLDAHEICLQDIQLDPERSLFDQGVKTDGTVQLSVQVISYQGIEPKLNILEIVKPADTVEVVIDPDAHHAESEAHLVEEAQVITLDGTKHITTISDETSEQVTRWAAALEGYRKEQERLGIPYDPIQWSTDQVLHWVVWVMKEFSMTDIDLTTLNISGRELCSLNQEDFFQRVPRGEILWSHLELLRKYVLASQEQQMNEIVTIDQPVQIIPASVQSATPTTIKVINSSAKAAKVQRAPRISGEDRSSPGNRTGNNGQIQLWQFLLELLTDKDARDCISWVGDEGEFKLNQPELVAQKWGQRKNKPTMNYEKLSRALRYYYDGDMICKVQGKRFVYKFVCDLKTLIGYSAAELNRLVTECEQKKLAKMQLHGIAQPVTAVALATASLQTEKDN
# Method in brief: as §1
# ERG = target: T4, ERG (Homo sapiens, UniProt P11308 1-479); settings: protein: recombinant; tags: N-terminal GST; dsDNA, one strand shown
# T4 sequence: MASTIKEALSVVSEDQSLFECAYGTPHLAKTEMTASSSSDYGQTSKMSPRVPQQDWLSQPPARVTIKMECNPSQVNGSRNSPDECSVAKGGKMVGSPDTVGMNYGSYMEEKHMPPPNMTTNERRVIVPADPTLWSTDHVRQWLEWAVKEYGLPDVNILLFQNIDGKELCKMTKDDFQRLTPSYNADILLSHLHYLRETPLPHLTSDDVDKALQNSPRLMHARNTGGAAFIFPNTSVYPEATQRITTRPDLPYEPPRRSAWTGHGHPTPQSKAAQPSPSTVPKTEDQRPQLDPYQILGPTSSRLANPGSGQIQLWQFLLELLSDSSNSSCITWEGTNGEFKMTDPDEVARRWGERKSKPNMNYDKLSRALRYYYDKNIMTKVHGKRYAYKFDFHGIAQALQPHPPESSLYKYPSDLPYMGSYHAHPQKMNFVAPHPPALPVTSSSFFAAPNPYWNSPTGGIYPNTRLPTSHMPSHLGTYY
# Method in brief: as §1
# ELF1 = ELF1 (Homo sapiens, UniProt P32519 1-619); settings: protein: recombinant; tags: N-terminal GST; dsDNA, one strand shown
# Method in brief: as §1
# EHF = target: T5, EHF (Homo sapiens, UniProt Q9NZC4 1-300); settings: protein: recombinant; tags: N-terminal GST; dsDNA, one strand shown
# T5 sequence: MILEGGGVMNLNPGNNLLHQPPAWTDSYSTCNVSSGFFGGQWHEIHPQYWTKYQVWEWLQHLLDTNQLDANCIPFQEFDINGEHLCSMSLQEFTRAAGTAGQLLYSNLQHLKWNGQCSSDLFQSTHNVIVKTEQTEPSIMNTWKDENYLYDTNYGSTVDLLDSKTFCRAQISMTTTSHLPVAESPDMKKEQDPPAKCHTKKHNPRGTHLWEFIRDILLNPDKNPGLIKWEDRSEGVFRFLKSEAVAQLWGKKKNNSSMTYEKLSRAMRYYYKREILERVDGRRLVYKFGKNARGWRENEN
# Method in brief: as §1
# SPI1 = SPI1 (Homo sapiens, UniProt P17947 1-270); settings: protein: recombinant; tags: N-terminal GST; dsDNA, one strand shown
# Method in brief: as §1
# SPIB = SPIB (Homo sapiens, UniProt Q01892 1-262); settings: protein: recombinant; tags: N-terminal GST; dsDNA, one strand shown
# Method in brief: as §1
# ELK3 = target: T6, ELK3 (Homo sapiens, UniProt P41970 1-407); settings: protein: recombinant; tags: N-terminal GST; dsDNA, one strand shown
# T6 sequence: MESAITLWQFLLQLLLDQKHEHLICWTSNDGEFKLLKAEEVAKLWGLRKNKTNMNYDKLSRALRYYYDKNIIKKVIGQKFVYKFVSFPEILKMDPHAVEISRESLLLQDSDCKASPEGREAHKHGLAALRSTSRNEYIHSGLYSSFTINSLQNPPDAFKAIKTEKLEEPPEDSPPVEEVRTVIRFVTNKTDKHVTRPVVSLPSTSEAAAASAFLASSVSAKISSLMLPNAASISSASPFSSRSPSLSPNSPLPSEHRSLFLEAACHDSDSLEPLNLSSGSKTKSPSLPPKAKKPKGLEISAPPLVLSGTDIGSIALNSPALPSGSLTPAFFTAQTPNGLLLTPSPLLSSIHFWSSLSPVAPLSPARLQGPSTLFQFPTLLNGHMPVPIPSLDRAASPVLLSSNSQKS
# Method in brief: as §1
# FEV = target: T7, FEV (Homo sapiens, UniProt Q99581 1-238); settings: protein: recombinant; tags: N-terminal GST; dsDNA, one strand shown
# T7 sequence: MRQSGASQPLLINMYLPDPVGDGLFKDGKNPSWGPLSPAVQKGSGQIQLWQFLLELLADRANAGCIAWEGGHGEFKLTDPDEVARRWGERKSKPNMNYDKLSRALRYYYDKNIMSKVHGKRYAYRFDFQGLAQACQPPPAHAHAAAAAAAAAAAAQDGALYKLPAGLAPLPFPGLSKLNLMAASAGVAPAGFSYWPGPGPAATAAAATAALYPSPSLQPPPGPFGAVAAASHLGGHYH
# Method in brief: as §1
# ETV5 = ETV5 (Homo sapiens, UniProt P41161 1-510); settings: protein: recombinant; tags: N-terminal GST; dsDNA, one strand shown
# Method in brief: as §1
# HSF1 = HSF1 (Homo sapiens, UniProt Q00613 1-529); settings: protein: recombinant; tags: N-terminal GST; chain copies: 3; dsDNA, one strand shown
# Method in brief: as §1
# SPIC = target: T8, SPIC (Homo sapiens, UniProt Q8N5J4 1-248); settings: protein: recombinant; tags: N-terminal GST; dsDNA, one strand shown
# T8 sequence: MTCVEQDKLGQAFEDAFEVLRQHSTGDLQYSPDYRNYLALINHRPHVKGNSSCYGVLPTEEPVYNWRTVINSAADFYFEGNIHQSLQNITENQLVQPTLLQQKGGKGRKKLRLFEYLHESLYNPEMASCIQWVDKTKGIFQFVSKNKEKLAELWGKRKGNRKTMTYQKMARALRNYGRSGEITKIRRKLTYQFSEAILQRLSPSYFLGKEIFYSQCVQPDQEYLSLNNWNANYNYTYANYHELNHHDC
# Method in brief: as §1
# ELF4 = ELF4 (Homo sapiens, UniProt Q99607 1-663); settings: protein: recombinant; tags: N-terminal GST; dsDNA, one strand shown
# Method in brief: as §1
# ELK4 = target: T9, ELK4 (Homo sapiens, UniProt P28324-2 1-405); settings: protein: recombinant; tags: N-terminal GST; dsDNA, one strand shown
# T9 sequence: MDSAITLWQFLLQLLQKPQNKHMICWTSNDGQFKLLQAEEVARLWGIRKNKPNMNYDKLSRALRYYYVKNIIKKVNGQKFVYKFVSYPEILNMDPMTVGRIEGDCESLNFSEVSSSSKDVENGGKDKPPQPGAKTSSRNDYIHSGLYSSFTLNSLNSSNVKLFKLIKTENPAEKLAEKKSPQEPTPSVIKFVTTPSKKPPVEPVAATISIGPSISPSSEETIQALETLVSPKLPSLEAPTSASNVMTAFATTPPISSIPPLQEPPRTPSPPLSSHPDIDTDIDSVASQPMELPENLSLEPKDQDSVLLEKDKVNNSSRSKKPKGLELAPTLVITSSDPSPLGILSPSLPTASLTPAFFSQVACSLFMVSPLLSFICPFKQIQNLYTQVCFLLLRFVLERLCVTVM
# Method in brief: as §1
# ETV2 = target: T10, ETV2 (Homo sapiens, UniProt O00321 1-342); settings: protein: recombinant; tags: N-terminal GST; dsDNA, one strand shown
# T10 sequence: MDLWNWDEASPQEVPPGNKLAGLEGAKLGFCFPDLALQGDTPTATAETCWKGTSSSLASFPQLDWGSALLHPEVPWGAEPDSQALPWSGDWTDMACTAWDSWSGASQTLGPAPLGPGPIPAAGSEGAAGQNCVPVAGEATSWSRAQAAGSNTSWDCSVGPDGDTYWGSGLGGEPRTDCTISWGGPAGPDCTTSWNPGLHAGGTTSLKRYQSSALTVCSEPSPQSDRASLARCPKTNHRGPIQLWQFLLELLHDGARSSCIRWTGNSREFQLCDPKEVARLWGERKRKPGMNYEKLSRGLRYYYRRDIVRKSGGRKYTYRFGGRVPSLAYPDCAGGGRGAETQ
# Method in brief: as §1
# ELF3 = target: T11, ELF3 (Homo sapiens, UniProt P78545 1-371); settings: protein: recombinant; tags: N-terminal GST; dsDNA, one strand shown
# T11 sequence: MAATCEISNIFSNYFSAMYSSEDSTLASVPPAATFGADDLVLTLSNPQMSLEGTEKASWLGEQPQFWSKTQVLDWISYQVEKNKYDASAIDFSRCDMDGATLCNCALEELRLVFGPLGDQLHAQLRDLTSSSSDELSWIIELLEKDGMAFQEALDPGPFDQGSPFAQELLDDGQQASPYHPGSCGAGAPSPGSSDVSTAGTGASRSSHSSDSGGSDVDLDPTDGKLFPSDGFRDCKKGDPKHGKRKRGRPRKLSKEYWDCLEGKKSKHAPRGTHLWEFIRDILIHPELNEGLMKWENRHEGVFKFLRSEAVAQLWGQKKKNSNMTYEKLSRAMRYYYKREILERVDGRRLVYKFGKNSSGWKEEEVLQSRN
# Method in brief: as §1
# CRX = CRX (Homo sapiens, UniProt O43186 1-299); settings: protein: recombinant; tags: N-terminal GST; dsDNA, one strand shown
# Method in brief: as §1
# ETV1 = ETV1 (Homo sapiens, UniProt P50549 1-477); settings: protein: recombinant; tags: N-terminal GST; dsDNA, one strand shown
# Method in brief: as §1
# Sequence of ETV5 (P41161 whole entry): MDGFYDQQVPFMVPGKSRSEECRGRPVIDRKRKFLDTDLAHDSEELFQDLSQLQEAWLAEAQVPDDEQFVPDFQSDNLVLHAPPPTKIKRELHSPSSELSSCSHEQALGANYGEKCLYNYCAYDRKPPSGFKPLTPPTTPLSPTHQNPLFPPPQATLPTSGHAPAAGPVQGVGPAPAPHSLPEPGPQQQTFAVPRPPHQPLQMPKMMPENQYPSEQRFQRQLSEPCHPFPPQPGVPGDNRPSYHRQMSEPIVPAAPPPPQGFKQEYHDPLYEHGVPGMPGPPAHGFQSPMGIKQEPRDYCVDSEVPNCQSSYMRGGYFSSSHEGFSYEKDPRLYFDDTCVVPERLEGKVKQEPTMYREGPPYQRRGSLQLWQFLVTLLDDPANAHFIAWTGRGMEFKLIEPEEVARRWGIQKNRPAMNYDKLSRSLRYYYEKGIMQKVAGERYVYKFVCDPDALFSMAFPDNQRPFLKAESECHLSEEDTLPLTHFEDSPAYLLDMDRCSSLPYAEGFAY
# Sequence of ETV1 (P50549 whole entry): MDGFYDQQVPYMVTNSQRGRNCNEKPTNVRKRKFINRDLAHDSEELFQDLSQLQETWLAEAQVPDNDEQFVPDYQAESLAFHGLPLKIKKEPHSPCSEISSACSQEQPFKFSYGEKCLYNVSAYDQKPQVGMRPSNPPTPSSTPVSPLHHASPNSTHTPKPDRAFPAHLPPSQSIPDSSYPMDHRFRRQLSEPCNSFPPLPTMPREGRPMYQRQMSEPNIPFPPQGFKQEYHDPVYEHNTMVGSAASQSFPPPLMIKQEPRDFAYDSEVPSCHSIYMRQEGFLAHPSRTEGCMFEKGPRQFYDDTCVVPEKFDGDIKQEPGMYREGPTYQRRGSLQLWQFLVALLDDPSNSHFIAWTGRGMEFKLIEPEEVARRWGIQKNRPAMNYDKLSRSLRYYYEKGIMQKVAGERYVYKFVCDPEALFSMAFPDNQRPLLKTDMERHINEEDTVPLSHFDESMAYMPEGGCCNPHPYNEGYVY
# Sequence of HSF1 (Q00613 whole entry): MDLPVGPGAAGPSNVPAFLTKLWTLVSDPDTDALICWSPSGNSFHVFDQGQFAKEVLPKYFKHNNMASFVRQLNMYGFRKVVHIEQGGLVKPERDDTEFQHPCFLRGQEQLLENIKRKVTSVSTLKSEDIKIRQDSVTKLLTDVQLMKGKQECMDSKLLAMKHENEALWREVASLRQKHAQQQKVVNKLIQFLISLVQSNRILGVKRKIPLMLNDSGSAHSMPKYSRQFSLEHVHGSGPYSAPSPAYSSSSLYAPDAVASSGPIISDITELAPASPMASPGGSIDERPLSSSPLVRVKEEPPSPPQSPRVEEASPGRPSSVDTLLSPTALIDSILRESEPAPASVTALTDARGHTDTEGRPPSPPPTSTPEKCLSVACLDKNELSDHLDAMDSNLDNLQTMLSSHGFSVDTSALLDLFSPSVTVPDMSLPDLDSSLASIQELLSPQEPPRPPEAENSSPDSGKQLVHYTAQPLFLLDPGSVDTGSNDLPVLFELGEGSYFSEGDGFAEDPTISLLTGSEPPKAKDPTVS
# Sequence of CRX (O43186 whole entry): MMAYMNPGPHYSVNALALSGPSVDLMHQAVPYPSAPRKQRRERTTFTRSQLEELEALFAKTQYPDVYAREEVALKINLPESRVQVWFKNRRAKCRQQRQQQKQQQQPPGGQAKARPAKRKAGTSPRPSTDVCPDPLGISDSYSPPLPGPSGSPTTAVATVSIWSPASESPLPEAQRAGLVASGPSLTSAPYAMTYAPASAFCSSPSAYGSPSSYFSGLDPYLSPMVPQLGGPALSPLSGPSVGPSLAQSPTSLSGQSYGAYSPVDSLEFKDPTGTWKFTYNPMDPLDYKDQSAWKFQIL
# Sequence of ELF1 (P32519 whole entry): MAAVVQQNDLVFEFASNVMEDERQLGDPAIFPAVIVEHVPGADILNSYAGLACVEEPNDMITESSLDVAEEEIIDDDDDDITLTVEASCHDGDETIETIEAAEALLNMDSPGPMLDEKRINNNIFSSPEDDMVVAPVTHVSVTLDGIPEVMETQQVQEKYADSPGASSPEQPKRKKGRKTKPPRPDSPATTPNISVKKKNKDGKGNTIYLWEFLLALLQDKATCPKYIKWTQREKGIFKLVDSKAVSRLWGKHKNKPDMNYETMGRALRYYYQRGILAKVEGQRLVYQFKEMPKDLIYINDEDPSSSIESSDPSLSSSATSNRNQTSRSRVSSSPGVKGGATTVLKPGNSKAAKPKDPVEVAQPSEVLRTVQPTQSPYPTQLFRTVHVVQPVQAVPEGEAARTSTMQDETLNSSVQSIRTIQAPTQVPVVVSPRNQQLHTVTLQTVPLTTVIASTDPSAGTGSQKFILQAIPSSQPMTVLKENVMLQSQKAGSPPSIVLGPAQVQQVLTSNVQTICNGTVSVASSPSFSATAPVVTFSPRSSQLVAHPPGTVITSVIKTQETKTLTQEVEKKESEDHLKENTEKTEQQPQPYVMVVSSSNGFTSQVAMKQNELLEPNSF
# Sequence of SPIB (Q01892 whole entry): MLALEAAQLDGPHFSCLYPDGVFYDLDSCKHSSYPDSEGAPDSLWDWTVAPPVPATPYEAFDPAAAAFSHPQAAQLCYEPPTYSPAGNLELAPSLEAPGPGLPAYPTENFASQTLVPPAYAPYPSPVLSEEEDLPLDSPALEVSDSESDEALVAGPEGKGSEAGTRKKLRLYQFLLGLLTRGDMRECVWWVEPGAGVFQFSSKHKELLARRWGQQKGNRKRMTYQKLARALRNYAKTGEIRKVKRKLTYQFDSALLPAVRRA
# Sequence of ELF4 (Q99607 whole entry): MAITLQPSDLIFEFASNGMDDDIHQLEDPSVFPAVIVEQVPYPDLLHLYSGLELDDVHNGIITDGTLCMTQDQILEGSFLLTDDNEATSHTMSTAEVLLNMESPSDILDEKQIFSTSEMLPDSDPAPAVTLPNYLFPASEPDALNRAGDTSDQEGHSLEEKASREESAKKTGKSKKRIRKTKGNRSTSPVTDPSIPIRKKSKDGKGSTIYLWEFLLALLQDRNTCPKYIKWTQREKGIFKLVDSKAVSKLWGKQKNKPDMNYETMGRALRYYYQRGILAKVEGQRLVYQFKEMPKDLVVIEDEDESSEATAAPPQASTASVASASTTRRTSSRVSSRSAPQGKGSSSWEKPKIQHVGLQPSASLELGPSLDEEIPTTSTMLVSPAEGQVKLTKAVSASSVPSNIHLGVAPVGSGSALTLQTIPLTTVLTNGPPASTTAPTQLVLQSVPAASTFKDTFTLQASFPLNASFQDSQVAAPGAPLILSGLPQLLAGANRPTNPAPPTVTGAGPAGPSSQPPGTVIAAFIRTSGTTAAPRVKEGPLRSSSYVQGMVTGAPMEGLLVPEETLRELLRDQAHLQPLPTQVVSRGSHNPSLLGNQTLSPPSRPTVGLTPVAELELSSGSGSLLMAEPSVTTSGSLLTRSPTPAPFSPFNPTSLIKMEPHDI
sequence,measurement,setting,value
AAAATG,binding signal,FLI1,"1.17 fold enrichment (6-mer frequency, TF over GST control)"
same,binding signal,ELK1,"1.15 fold enrichment (6-mer frequency, TF over GST control)"
same,binding signal,GABPA,"1.16 fold enrichment (6-mer frequency, TF over GST control)"
same,binding signal,ERG,"1.2 fold enrichment (6-mer frequency, TF over GST control)"
same,binding signal,ELF1,"1.15 fold enrichment (6-mer frequency, TF over GST control)"
same,binding signal,EHF,"1.21 fold enrichment (6-mer frequency, TF over GST control)"
same,binding signal,SPI1,"1.37 fold enrichment (6-mer frequency, TF over GST control)"
same,binding signal,SPIB,"1.26 fold enrichment (6-mer frequency, TF over GST control)"
same,binding signal,ELK3,"1.18 fold enrichment (6-mer frequency, TF over GST control)"
same,binding signal,FEV,"1.16 fold enrichment (6-mer frequency, TF over GST control)"
same,binding signal,ETV5,"1.23 fold enrichment (6-mer frequency, TF over GST control)"
same,binding signal,HSF1,"1.15 fold enrichment (6-mer frequency, TF over GST control)"
same,binding signal,SPIC,"1.32 fold enrichment (6-mer frequency, TF over GST control)"
same,binding signal,ELF4,"1.26 fold enrichment (6-mer frequency, TF over GST control)"
same,binding signal,ELK4,"1.27 fold enrichment (6-mer frequency, TF over GST control)"
same,binding signal,ETV2,"1.31 fold enrichment (6-mer frequency, TF over GST control)"
same,binding signal,ELF3,"1.32 fold enrichment (6-mer frequency, TF over GST control)"
same,binding signal,CRX,"1.1 fold enrichment (6-mer frequency, TF over GST control)"
same,binding signal,ETV1,"1.2 fold enrichment (6-mer frequency, TF over GST control)"
